Compound activity: PubChem, several laboratories
Rows were chosen to be rich in hits. Some 7% of all compounds tested hit in one or more screens of this group.
ADAM17 inh: ADAM17 inhibitors, primary screen, biochemical, QFRET; Disintegrin and metalloproteinase domain-containing protein 17 (Homo sapiens), P78536; recombinant ADAM17, EDANS/DABCYL FRET peptide cleavage; inhibition, % at 6.95 µM; hit rate 0.83% among 370,000; AID 720648, 2013;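 active = inhibition above the mean of compounds lying between control limits plus 3 SD, set per campaign, cut at about 8.5% in these data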;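 also: 0% = DMSO-only wells as the low control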
AHR act: AHR activators, primary screen, cell-based, luminescence, luciferase reporter, human; Aryl hydrocarbon receptor (Homo sapiens), P35869; AHR-responsive luciferase reporter cells; activation, % at 5 µM; hit rate 2.5% among 320,000; AID 2796, 2010; in the data active = activation above about 47%;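 also: 0% = vehicle wells and 100% = reference agonist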
NR3A LBD binder: binders of NR3A ligand-binding domain, primary screen, biophysical, differential scanning fluorimetry, uHTS. Glutamate receptor ionotropic, NMDA 3A (GRIN3A) ligand-binding domain. NR3A LBD differential scanning fluorimetry, Tm shift; 0% = protein alone, 100% = glycine-bound protein. Tm shift relative to glycine control, % at 25 µM. hit rate 2.5% among 340,000;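 active = melting temperature shift of at least 10% of the positive control shift, at one fixed dose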
ADAM10 inh: human ADAM10 inhibitors, primary screen, biochemical, QFRET, HTS. Disintegrin and metalloproteinase domain-containing protein 10 (Homo sapiens), O14672. hit rate 0.62% among 370,000. inhibition, % at 7 µM. recombinant ADAM10, EDANS/DABCYL FRET peptide cleavage, 3 h;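 active = inhibition above a per-campaign cutoff equal to the mean of compounds falling between control-based bounds plus 3 SD, cut at about 20% in these data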;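 also: 0% = DMSO wells while the 100% control is not disclosed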
proKLK7 act: proKLK7 zymogen activators, primary screen, biochemical, fluorescence intensity; Kallikrein-7 (Homo sapiens), P49862; purified proKLK7, EDANS-DABCYL substrate fluorescence; 100% is mature enzyme control, 0% vehicle; activation, % at 7 µM; hit rate 0.9% among 370,000; AID 652039, 2013;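 active = activation above the mean of all tested compounds plus 3 SD, computed per campaign excluding outliers beyond control limits, cut at about 13% in these data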
Target sequence (P49862 whole entry, looked up): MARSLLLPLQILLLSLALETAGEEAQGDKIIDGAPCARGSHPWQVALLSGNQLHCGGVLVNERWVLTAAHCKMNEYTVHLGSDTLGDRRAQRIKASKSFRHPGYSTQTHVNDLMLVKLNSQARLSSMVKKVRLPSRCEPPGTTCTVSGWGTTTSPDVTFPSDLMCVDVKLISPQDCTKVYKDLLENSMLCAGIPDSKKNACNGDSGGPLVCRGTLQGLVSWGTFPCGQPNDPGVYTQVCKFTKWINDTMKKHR
rCAG binder: binders of r(CAG) RNA repeats, primary screen, biochemical, fluorescence; AID 651821, 2012; hit rate 1.3% among 370,000; inhibition, % at 3 µM; r(CAG) RNA repeat, TO-PRO-1 dye displacement fluorescence;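 active = inhibition above the plate cutoff, the mean of all test compounds on that plate plus 3 SD, cut at about 35% in these data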;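 also: 0% = DMSO alone and 100% = 100 µM mitoxantrone as full dye displacement; higher means more dye released from RNA so lower well fluorescence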
rCAG binder conf: small molecules binding CAG repeat RNA – biochemical, fluorescence, confirmation; shares compounds with rCAG binder; r(CAG) RNA repeat, TO-PRO-1 dye displacement fluorescence; inhibition, % at 3 µM; hit rate 70% among 4,300;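 active = inhibition above a per-plate cutoff, the mean inhibition of sample wells plus 3 SD, cut at about 35% in these data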;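 also: loss of TO-PRO-1 fluorescence as compound displaces dye from 1x1 AA loop RNA; 0% = DMSO only wells and 100% = 100 µM mitoxantrone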
DNA CAG counter: displacement of TO-PRO-1 from CAG DNA duplex, counter-screen for rCAG RNA repeat binder project, biochemical, fluorescence, TO-PRO-1 dye, d(CAG) DNA oligo | inhibition, % at 3 µM | shares compounds with rCAG binder | d(CAG) DNA oligo TO-PRO-1 dye displacement | AID 652068, 2013 | hit rate 94% among 4,300;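 active = inhibition above its plate's cutoff, the mean test-well inhibition plus 3 SD, cut at about 4.8% in these data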;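 also: 0% = DNA dye mix with DMSO and 100% = 100 µM mitoxantrone; hits displace the dye from DNA and so lower well fluorescence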
Numbers without * were called inactive; i = inactive; . = not tested or not shown.

SMILES	ADAM17 inh	AHR act	NR3A LBD binder	ADAM10 inh	proKLK7 act	rCAG binder	rCAG binder conf	DNA CAG counter
Cc1c(NC(=O)C(C)OC(=O)/C=C/c2ccc(OC(F)F)cc2)c(=O)n(-c2ccccc2)n1C (stereo not given)	0	4	0	3	-1	-6	.	.
c1ccc(-c2cnc(-c3cccnc3)o2)cc1	-93	13	0	-262	2	-3	.	.
CCN=c1scc(C)n1/N=C/c1ccc(O)c(O)c1O	5	-2	-1	3	-1	38*	49*	19*
CCCn1c(=O)c(C(=O)N/N=C/c2ccccc2F)c(O)c2ccccc21	2	5	1	0	0	0	.	.
O=C(Nc1ccc(Cl)cc1)C1C2CCC3C(CCC21)C3(Cl)Cl (stereo not given)	4	.	5	14	1	3	.	.
O=C(Nc1nccs1)c1cc(-c2ccccc2)nc2ccccc12	8	25	-4	16	1	4	.	.
O=C(O)c1cccc(N/N=C(\N=Nc2ccccc2)c2ccccc2)c1	0	3	-12	-4	-1	38*	53*	17*
O=C(O)c1ccccc1N/N=C/c1cc(Br)cc(Br)c1O	-8	49*	2	-6	0	45*	92*	75*
CCCCCCCCCCCCCCCCCCNc1ccn(C2OC(COP(=O)(O)OCC3OC(n4cc(F)c(=O)[nH]c4=O)CC3O)C(O)C2O)c(=O)n1 (stereo not given)	-5	.	0	1	0	55*	61*	36*
COc1cc(C2C(C(=O)c3cccs3)=C(O)C(=O)N2c2cc(C)on2)ccc1O (stereo not given)	7	3	-2	10	-1	7	.	.
CCCCOC(=O)Nc1ccc(S(=O)(=O)Nc2ccc([N+](=O)[O-])cc2)cc1	3	-1	17*	11	0	51*	33	9.9*
c1ccc(-c2ccc(-c3nc(-c4cccnc4)no3)cc2)cc1	3	-9	0	1	0	-4	.	.
Cc1cccc(C)c1NC(=O)C(c1ccncc1)N1CCN(CCN(C)C)CC1 (stereo not given)	-7	.	.	-16	1	1	.	.
CC(=O)c1sc(-c2ccccc2)cc1NS(=O)(=O)c1ccccc1	-7	3	1	-10	-1	83*	11	2
CCC[C@H]1[C@@H](OC(=O)NC(CC)CC)CC[C@@]23CCCN2C(=O)CCC[C@@H]13	-1	.	.	0	.	.	.	.
C=CCO[C@H]1CN(C(=O)OC)[C@@H]2C[C@H]1Oc1ccccc12	-6	.	.	-12	1	-2	.	.
Cc1cc(NS(=O)(=O)c2ccc(NC(=O)COc3ccc(Br)cc3)cc2)nc(C)n1	-5	2	1	3	-1	36*	35*	10*
O=C1NN(c2ccc(Cl)c(Cl)c2)C(=O)/C1=C/c1ccc(-c2ccccc2C(=O)O)o1	-13	.	-10	-17	1	73*	67*	26*
CN(C)S(=O)(=O)c1cccc(NC(=O)c2cc(=O)[nH]c3ccccc23)c1	-16	2	0	-51	-1	3	.	.
CC1(C(=O)NS(=O)(=O)c2cccc(Cl)c2)CCN1C(=O)CCc1ccc(Cl)cc1Cl (stereo not given)	-4	.	.	-4	-1	54*	52*	16*
CCN(CC)S(=O)(=O)c1ccc(NS(=O)(=O)c2ccc(OC)c([N+](=O)[O-])c2)cc1	0	4	-3	7	-1	42*	18	4
CCNC(=O)Nc1ccc2c(c1)C(=O)N(C)[C@H]1CC[C@@H](CC(=O)NCCN3CCCC3)O[C@@H]1CO2	-8	.	.	-8	0	3	.	.
Cc1ccc2nc(-c3ccc(NC(=O)CSCC(=O)O)cc3)sc2c1	-369	3	1	i	3	53*	39*	11*
